Laboratory results as given in PubChem BioAssay (NCATS).
Inconclusive results are not listed. A call without a number means that no potency is given here. Calls of active or inactive are those of the source. The call rests on the fitted dose curve; in most records, active means well fitted curve in the direction sought with a large enough effect; inconclusive means small, poorly fitted or top-dose-only effect, or another doubt; inactive means no such curve, though single readings can be large; an effect the other way counts as inactive or inconclusive.

Tests used:
[1] = biological target: Glutathione peroxidase 1 (Homo sapiens) (UniProt P07203); test: Primary qHTS Assay for Inhibitors of Recombinant Selenoprotein Glutathione Peroxidase 1 (GPX1) (AID 1845191); details: recombinant GPX1, GR-coupled NADPH fluorescence, 15 min; series mostly up to 48.8 µM; further: nearly all actives have a fitted effect of over 65% in size
How it was run: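 NADPH consumption tracked by fluorescence at 340/450 nm between t=0 and t=15 min, room temperature. Final mix: 10 nM GPX1, 100 nM glutathione reductase, 1 mM GSH, 0.5 mM NADPH, 0.5 mM cumene hydroperoxide, 0.01% BSA; 30 min compound–enzyme preincubation.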

[2] = biological target: Luciferin 4-monooxygenase (Photinus pyralis) (UniProt P08659); test: Primary firefly luciferase (FLuc) qHTS assay for identification of artifact compounds. (AID 1845220); details: purified firefly luciferase, luminescence, 5 min; series mostly up to 54.1 µM; further: nearly all actives have a fitted effect of over 60% in size
How it was run: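 Compounds sat 15 min at room temperature with 10 uM luciferin and 10 uM ATP (pH 7.6 Tris acetate). Firefly luciferase (10 nM final) was then added, and luminescence was read 5 min later. Data normalized to no-enzyme and DMSO controls were Hill-fitted.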

[3] = Primary fluorescence-based thiol-reactive (MSTI) qHTS assay for identification of artifact compounds. (AID 1845221); details: MSTI thiol-reactivity probe, 1 h; series mostly up to 53.8 µM;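 further: thiol-reactive compounds lower the probe fluorescence signal; nearly all actives have a fitted effect of over 65% in size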
How it was run: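 Probe: MSTI 4 uM, PBS pH 7.4, 2% DMSO. Incubation 1 h, RT, light-protected. Readout fluorescence 525/598 nm.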

[4] = biological target: Phospholipid hydroperoxide glutathione peroxidase GPX4 (Homo sapiens) (UniProt P36969); test: Primary qHTS Assay for Inhibitors of Recombinant Selenoprotein Glutathione Peroxidase 4 (GPX4) (AID 1845192); details: recombinant GPX4, GR-coupled NADPH fluorescence, 15 min; series mostly up to 50 µM; further: nearly all actives have a fitted effect of over 65% in size; further: potency means the concentration at half of the fitted maximal effect
How it was run: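 NADPH consumption followed by fluorescence at 340/450 nm, t=0 and after 15 min at room temperature. Reaction started with cumene hydroperoxide (0.5 mM final) after 30 min compound–GPX4 preincubation; final 200 nM GPX4, 100 nM GR, 1 mM GSH, 0.5 mM NADPH.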

Chain of Phospholipid hydroperoxide glutathione peroxidase GPX4 (Homo sapiens) (P36969 whole entry, looked up): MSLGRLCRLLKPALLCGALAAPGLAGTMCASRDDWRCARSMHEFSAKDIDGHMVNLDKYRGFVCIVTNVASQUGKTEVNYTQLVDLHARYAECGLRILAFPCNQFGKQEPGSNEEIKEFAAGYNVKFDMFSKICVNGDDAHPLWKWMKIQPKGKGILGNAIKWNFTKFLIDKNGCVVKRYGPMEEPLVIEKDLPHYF
Chain of Glutathione peroxidase 1 (Homo sapiens) (P07203 whole entry, looked up): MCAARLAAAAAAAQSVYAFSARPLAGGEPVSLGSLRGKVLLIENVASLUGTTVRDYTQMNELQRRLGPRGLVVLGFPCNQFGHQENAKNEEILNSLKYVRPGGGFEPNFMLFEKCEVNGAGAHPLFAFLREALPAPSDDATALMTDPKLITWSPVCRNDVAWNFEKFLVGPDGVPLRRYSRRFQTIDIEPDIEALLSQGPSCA

SMILES: COC1C(O)C(C)OC(OC2C(CO)O[C@@H](O[C@@H]3CC4CCC5C(CC[C@]6(C)[C@@H](C7=CC(=O)OC7)CC[C@]56O)[C@@]4(C)[C@H](O)C3)C(O)C2O)C1O (stereo partly drawn)
- Potency [1]: inactive
- Potency [2]: inactive
- Potency [3]: inactive

SMILES: Cc1ccccc1-n1c(CF)nc2ccc(N)cc2c1=O
- Potency [4]: 17.8 µM (active)

SMILES: N#CC(OC1OC(COC2OC(CO)C(O)C(O)C2O)C(O)C(O)C1O)c1ccccc1 (stereo not drawn)
- Potency [4]: inactive
- Potency [2]: inactive
- Potency [3]: inactive

SMILES: COC(=O)[C@@]12C(=O)C(C)C(=O)[C@]1(C)C(C)=C[C@H]1[C@]3(C=O)CC[C@H](OC(C)=O)C(C)(C)[C@H]3CC[C@@]12C (stereo partly drawn)
- Potency [1]: inactive
- Potency [2]: inactive

SMILES: C/C=C(\C)C(=O)O[C@H]1[C@H](OC(C)=O)[C@]2(CO)[C@H](O)[C@H](O)[C@]3(C)C(=CCC4[C@@]5(C)CC[C@H](O[C@@H]6O[C@H](C(=O)O)[C@@H](O)[C@H](O[C@@H]7OC[C@H](O)[C@H](O[C@@H]8OC[C@H](O)[C@H](O)[C@H]8O)[C@H]7O)[C@H]6O[C@@H]6O[C@H](CO)[C@@H](O)[C@H](O)[C@H]6O)C(C)(C)C5CC[C@]43C)[C@@H]2CC1(C)C (stereo partly drawn)
- outcome [1]: inactive [at 9.52 µM]
- outcome [2]: inactive [at 11.6 µM]

SMILES: COC(=O)N1CCN(C(=O)Cc2ccc(Cl)c(Cl)c2)[C@@H](CN2CCCC2)C1
- Potency [4]: inactive
- Potency [2]: inactive

SMILES: C[C@H]1C(=O)O[C@H]2[C@H](O)[C@]34C5OC(=O)[C@]3(O[C@@H]3OC(=O)[C@H](O)C34[C@H](C(C)(C)C)[C@H]5O)C12O (stereo partly drawn)
- Potency [1]: inactive
- Potency [2]: inactive
- Potency [3]: inactive

SMILES: CC1=C2C(=O)C3[C@@H](CC=C4C[C@@H](O)CC[C@@]43C)[C@@H]2CC[C@]12O[C@@H]1C[C@H](C)CN[C@H]1[C@H]2C (stereo partly drawn)
- Potency [1]: inactive
- Potency [2]: inactive
